SMILES strings stand for the structures. The campaign covered roughly 300,000 compounds. About 480 (0.16%) were called active. A selection follows. Measured potencies and affinities stand elsewhere. Unmarked numbers belong to inactive results.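 The calls were made as follows: active = inhibition over 29.93%, a cutoff 3 SD above the screen mean, later confirmed by dose response; inconclusive = inhibition over 29.93% but no dose response follow-up; inactive = inhibition at most 29.93% or unconfirmed.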

The nature of the assay: inhibitors of PhoP regulon expression, primary screen, Salmonella Typhimurium, GFP reporter (AID 1863).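 Also: 0% = low Mg2+ inducing control and 100% = high Mg2+ repressing control.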 Particulars: S. Typhimurium PhoP-regulated promoter GFP reporter, 4 h; at 50 µM; stronger effect = higher value.
As to `Nc1cc(C(=O)O)c(Oc2ccc(Cl)cc2Cl)cc1C(=O)O`, the inhibition – broadly, the change of the read-out against control, counted positive when it falls – is 9.23%.
As to `O=C(O)/C=C/c1ccccc1Oc1ccc(Cl)cc1Cl`, the inhibition was 1.78%.
With `COc1ccc(N2CCN(C(=O)COc3cccc4ccccc34)CC2)cc1`, the inhibition was 4.64%.
For the compound `Cc1ccc(NCC(=O)N/N=C/c2ccc(C(=O)O)cc2)cc1`, the inhibition was 7.26%.
For the compound `CC(=O)N1CCOc2ccc(S(=O)(=O)N3CCC(C(=O)Nc4ccc(C)cc4)CC3)cc21`, the inhibition was 0.99%.
As for `O=C(Cn1nc(CNc2ccc(Cl)cc2)[n+]2c1CCCCC2)c1ccc(Cl)cc1`, the inhibition was 7.8%.
`O=C(Cn1nc(CNc2ccc(Br)cc2)[n+]2c1CCCCC2)c1ccc([N+](=O)[O-])cc1`: the inhibition is 5.85%.
Next, `COc1ccc(NCc2nn(CC(=O)c3ccc(Br)cc3)c3[n+]2CCCCC3)cc1`: -2.79%; `O=C(Cn1nc(CNc2ccc(Cl)cc2)[n+]2c1CCCCC2)c1ccccc1`: 8.62%; `O=C1Nc2ccccc2OCc2c1cccc2[N+](=O)[O-]`: -2.35%.
Consider `O=C(O)C1CCC1C(=O)Nc1nc(-c2ccc(Cl)s2)cs1` (configuration not stated), for which the inhibition was -4.65%.
Consider `CCC(=O)c1ccccc1OCCCCn1cncn1`, for which the inhibition was 4.32%.
For `CN1CCN(C(=O)CSc2nnc(COc3ccc(Cl)cc3)o2)CC1`, the inhibition was 5.2%.
On to `CC(=O)Nc1cccc(NC(=O)CCNC(=O)c2ccccc2)c1`, for which the inhibition was 5.9%.
Take `Cc1nnc(SCc2ccc(CC(=O)O)cc2)o1`: the inhibition was -9.32%.
On to `COc1ccc(C(=O)NCC(c2cccs2)N2CCc3ccccc32)cc1OC` (configuration not stated), for which the inhibition is -7.86%.
As for `COC(=O)C1=C(C)NC2=C(C(=O)CC(C)(C)C2)C1c1cnn(C)c1C` (configuration not stated), the inhibition was -3.34%.
Under `C/C(=N\Nc1nc2ccccc2[nH]1)c1ccc(C)o1` stands 9.28%; under `C/C(=N\Nc1nc2ccccc2[nH]1)c1ccc(Cl)s1`, 31.6%.
With `CN(C)S(=O)(=O)c1ccc(C(=O)NCc2ccccc2)cc1`, the inhibition is 5.29%.
Take `CC(C)CNC(=O)COC(=O)c1cccc(S(=O)(=O)NCC(F)(F)F)c1`: the inhibition is 0.22%.
For `Cn1c(=O)c(C(=O)NNC(=O)c2ccccc2Cl)c(O)c2ccccc21`, the inhibition is 3.12%.

These data come from PubChem BioAssay AID1863 (Southern Research Specialized Biocontainment Screening …, 2009).
